Active and inactive are the calls of the source. No rule for the calls is given here.
Key:
[1] = system: Botulinum neurotoxin type F light chain protease (Clostridium botulinum); test: Botulinum neurotoxin type F light chain protease inhibition, multiplex microsphere flow cytometry, validation set (AID 588459); settings: multiplex microsphere protease substrate cleavage assay, at 10 µM, stronger effect = higher value
[2] = molecular target: Botulinum neurotoxin type A (Clostridium botulinum) (UniProt P0DPI0); test: BoNT/A light chain protease inhibitors, biochemical, multiplex microsphere flow cytometry, validation set (AID 588460); settings: at 10 µM, stronger effect = higher value
[3] = molecular target: Lethal factor (Bacillus anthracis) (UniProt P15917); test: Lethal factor protease inhibitors, Bacillus anthracis, multiplex microsphere cleavage assay, validation set (AID 588461); settings: flow cytometry, at 10 µM, stronger effect = higher value

Measured: inhibition

Cc1ccc(-c2nn(-c3cccc(F)c3)cc2CN2CCN(c3ccccn3)CC2)o1
inactive: [1] -0.1% | [2] -0.9% | [3] -6.4%

NC(=O)N1c2ccccc2CC(=O)c2ccccc21
inactive: [1] -1.1% | [2] 0.3% | [3] 0.4%

COc1ccc(C(=O)NCc2cccnc2)cc1
inactive: [1] -1.8% | [2] 0% | [3] -4.9%

Cc1ccccc1C(=O)NCC(=O)O
inactive: [1] 1.1% | [2] 2.7% | [3] 2.8%

CC(=O)O[C@H]1C[C@@]2(C)[C@@H](C[C@@H](O)[C@H]3[C@@]4(C)CC[C@@H](O)[C@@H](C)C4CC[C@@]32C)/C1=C(\CCC=C(C)C)C(=O)O (stereo partly drawn)
inactive: [1] -2.5% | [2] -0.2% | [3] 1.4%

C=CCC1(O)C(=O)N2C(=C1C(=O)N1CCOCC1)c1ccccc1CC2(C)C (stereo not drawn)
inactive: [1] -1.7% | [2] -0.2% | [3] 5.7%

O=C1C(=O)N2C(=C1C(=O)N1CCCCCC1)c1ccccc1CC21CCCC1
inactive: [1] 0.3% | [2] 0.4% | [3] -3%

COc1cc(CO)ccc1OCc1nnnn1-c1ccc(C)cc1
inactive: [1] -0.2% | [2] -1% | [3] -8.2%

CC(=O)OCC(=O)[C@@]12OC3(CCCC3)O[C@@H]1C[C@H]1[C@@H]3CCC4=CC(=O)C=C[C@]4(C)[C@@]3(F)[C@@H](O)C[C@@]12C
inactive: [1] 0.8% | [2] -0.9% | [3] -0.7%

COc1ccc(C2N3CC4(C)CN2CC(C)(C3)C4)cc1OC (stereo not drawn)
inactive: [1] -0.3% | [2] -1.6% | [3] -4.9%

COc1ccc(C(=O)Nc2ccccc2C(=O)NCCCn2ccnc2)cc1
inactive: [1] -3.6% | [2] -1.8% | [3] -3.7%

O=C1OC(c2ccc(O)cc2)(c2ccc(O)cc2)c2ccccc21
inactive: [1] -0.3% | [2] -0.8% | [3] -3.6%

CN(Cc1c(C(=O)N(C)Cc2ccccc2)nc2ccccn12)CC1Cc2ccccc2O1 (stereo not drawn)
inactive: [1] 4.4% | [2] 0.4% | [3] -5.9%

CC(C)C[C@H](NC(=O)[C@@H]1Cc2ccccc2CN1C(=O)OC(C)(C)C)C(=O)NCC1CCC(C(=O)O)CC1 (stereo partly drawn)
inactive: [1] 3% | [2] 0.3% | [3] -3.6%

COc1ccc(C2=C(CN(C)C)C(c3ccccc3)c3ccccc3O2)cc1 (stereo not drawn)
inactive: [1] -3% | [2] -3.7% | [3] -2.3%

CC(C)CCNC(=O)[C@H](CC(C)C)NC(=O)[C@H]1O[C@@H]1C(=O)O
inactive: [1] -3.8% | [2] 1.5% | [3] -3%

CS(=O)(=O)Nc1cccc(C(=O)CC2(O)C(=O)Nc3ccc(Br)cc32)c1 (stereo not drawn)
inactive: [1] 3.1% | [2] 1.3% | [3] 6.6%

CC(C)OC(=O)c1ccc(NC(=O)c2cncc(Br)c2)cc1
inactive: [1] -2.9% | [2] -0.1% | [3] 7.4%

CCn1cc(C(=O)O)c(=O)c2cnc(N3CCNCC3)nc21
inactive: [1] 0.1% | [2] 1% | [3] -7.3%

CC(C)(CO)CNC(=O)CC1C(=O)NCCN1CC(c1ccccc1)c1ccccc1 (stereo not drawn)
inactive: [1] 0.8% | [2] -0.4% | [3] 0.3%

CC(=Nc1ccccc1)C1=C(O)CCCC1=O
inactive: [1] -3.4% | [2] -0.9% | [3] -5.7%

COc1ccc2c(c1OC)C(=O)NC(C)=C(C(=O)OC(C)(C)C)C2O (stereo not drawn)
inactive: [1] 4.3% | [2] -0.4% | [3] -5.3%

CC(C)[N+](C)(CCOC(=O)C1c2ccccc2Oc2ccccc21)C(C)C
inactive: [1] -0.1% | [2] 0.5% | [3] 4%

CC(C)c1cc(=O)oc2c3c4c(cc12)CCCN4CCC3
inactive: [1] 4.4% | [2] 2% | [3] -13.8%

Cc1ccc2c(c1)C(CCN)C(=O)N2Cc1ccccc1 (stereo not drawn)
inactive: [1] -1% | [2] 0.7% | [3] 6.7%

Clc1ccc2c(c1)C(N1CCNCC1)=Nc1ccccc1O2
inactive: [1] 3.1% | [2] 2.2% | [3] -6.2%

Cc1nc(C2CC(=O)OC23CCCCC3)cs1 (stereo not drawn)
inactive: [1] 0.3% | [2] -0.7% | [3] -10.4%

O=C(c1ccc(F)cc1)[C@@H]1[C@@H](C(=O)c2ccccc2)[C@@]2(C(=O)Nc3ccccc32)[C@H]2c3ccccc3C=CN12
inactive: [1] 4.8% | [2] 0.3% | [3] -3.6%

CN(C)CC/C=C1\c2ccccc2Sc2ccc(Cl)cc21
inactive: [1] -9.1% | [2] -1.1% | [3] 2.3%

O=C(O)/C=C/c1cccc(OCc2ccccc2)c1
inactive: [1] -2.1% | [2] -0.9% | [3] 3.3%

CCN(CC)C(=O)c1ccc(O)c(OC)c1
inactive: [1] -2.8% | [2] -0.4% | [3] -6.3%

O=C(O)C(O)c1ccccc1 (stereo not drawn)
inactive: [1] 1.5% | [2] -1.4% | [3] 1.3%

CC1=C/C(=N\N=C2\NC(=O)C(CC(=O)Nc3ccccc3F)S2)CC(C)(C)C1 (stereo not drawn)
inactive: [1] -1.1% | [2] 0.8% | [3] 2.8%

O=c1oc2c(CN3CCN(CCO)CC3)c(O)ccc2cc1-c1ccccn1
inactive: [1] -0.2% | [2] 0.8% | [3] -4.2%

O=C(Nc1c(C(=O)O)[nH]c2ccccc12)NC1CCCCC1
inactive: [1] 1.6% | [2] 0.4% | [3] -2.2%

COc1ccc(CCNC(=O)c2c(O)c3c([nH]c2=O)CCCC3)cc1
inactive: [1] 2.6% | [2] 0.3% | [3] -14.2%

COc1ccccc1/C=C/C(=O)OCCN1CCOCC1
inactive: [1] 3% | [2] -2.1% | [3] -6.7%

CCCc1c(OCCCCc2nn[nH]n2)ccc(C(C)=O)c1O
inactive: [1] -1.3% | [2] -4% | [3] -10.3%

COC(=O)CN1C(=S)N(c2ccc(F)cc2)C(=O)C1CC(=O)Nc1ccccc1 (stereo not drawn)
inactive: [1] -5.7% | [2] -2% | [3] -5.6%

O=C(COc1ccc2ccc(=O)oc2c1)c1ccccc1
inactive: [1] -5.2% | [2] -1.1% | [3] 1%

COc1ccc(CCNC(=O)c2ccc(Cl)cc2)cc1OC
inactive: [1] 0.6% | [2] -1.4% | [3] -4.6%

CC12CN3CC(C)(CN(C1)C3c1ccc(Br)cc1O)C2 (stereo not drawn)
inactive: [1] -1.8% | [2] -1.2% | [3] -7.5%

C[C@@H]1CCC[C@H](C)N1NC(=O)c1ccc(Cl)c(S(N)(=O)=O)c1
inactive: [1] 1.2% | [2] -1.2% | [3] -0.8%

CC[C@]1(O)CC2CN(CCc3c([nH]c4ccccc34)[C@@](C(=O)OC)(c3cc4c(cc3OC)N(C=O)[C@H]3[C@@](O)(C(=O)OC)[C@H](OC(C)=O)[C@]5(CC)C=CCN6CC[C@]43[C@@H]65)C2)C1 (stereo partly drawn)
inactive: [1] 1.5% | [2] 0% | [3] -12.5%

COc1ccc(C(=O)NC(=O)NC2(C(Cl)(Cl)Cl)OCCO2)cc1
inactive: [1] 0.9% | [2] -1.2% | [3] 3.1%

Nc1ccc(N)c(C(=O)O)c1
inactive: [1] -6.1% | [2] -14% | [3] -7.2%

CC1(C)CC(=O)C2=C(C1)c1c(ccc3ccccc13)NC2c1ccco1 (stereo not drawn)
inactive: [1] 1.8% | [2] 1.1% | [3] 3.8%

COc1cccc2c(=O)c3ccccc3oc12
inactive: [1] 12.6% | [2] 3.9% | [3] -4.2%

Cc1ccc2c(c1)OC(=O)CC2c1ccccc1 (stereo not drawn)
inactive: [1] -4.2% | [2] -1.1% | [3] -4.4%

CCCC(=O)Nc1ncnc2c1ncn2[C@@H]1O[C@@H]2COP(=O)(O)O[C@H]2[C@H]1OC(=O)CCC
inactive: [1] -0.5% | [2] -1% | [3] -2.7%

O=C(CCNNC(=O)c1ccncc1)NCc1ccccc1
inactive: [1] 4.1% | [2] 0.9% | [3] 5.5%

CC(=O)c1cn(C)c(=O)[nH]c1=O
inactive: [1] 2.9% | [2] 1.3% | [3] -0.5%

Cn1cnc2c1c(=O)n(CC(O)CO)c(=O)n2C (stereo not drawn)
inactive: [1] -0.3% | [2] 0% | [3] -1.4%

COc1cc2cc(C)nc(Cc3cccc4ccccc34)c2cc1OC
inactive: [1] 5.3% | [2] 1.3% | [3] 3.2%

CC12CCC(C(=O)Nc3ccccc3Br)(C/C1=N\O)C2(C)C (stereo not drawn)
inactive: [1] -3.6% | [2] -0.7% | [3] -6.5%

O=C(O)CCn1cnc2ccccc2c1=O
inactive: [1] 1.4% | [2] 0.3% | [3] -3.5%

Cc1ccc2nc3c(cc(C(=O)NCC4CCCO4)c(=N)n3CCCOC(C)C)c(=O)n2c1 (stereo not drawn)
inactive: [1] 3.3% | [2] -0.1% | [3] -4%

CC(=O)OCC(=O)[C@@]1(OC(C)=O)[C@@H](C)C[C@H]2[C@@H]3C[C@H](F)C4=CC(=O)C=C[C@]4(C)[C@@]3(F)[C@@H](O)C[C@@]21C
inactive: [1] 1.6% | [2] 0.4% | [3] -0.9%

O=C(O)c1ccccc1Nc1cccc(C(F)(F)F)c1
inactive: [1] -4.2% | [2] -0.9% | [3] 1.9%

COc1ccccc1N=CC1=C(O)CC(c2ccccc2)CC1=O (stereo not drawn)
inactive: [1] 0.8% | [2] 2.2% | [3] -5%

Fc1ccccc1CNCCC(Cc1ccccc1)c1ccc2c(c1)OCO2 (stereo not drawn)
inactive: [1] -8.9% | [2] -0.6% | [3] 1.9%

— PubChem BioAssay
